Records with an inconclusive call do not appear. Calls of active or inactive are those of the source. How the source made its calls: active means hit-call score of the fitted dose curve at least 0.9, where 1 is the maximum; inconclusive means response in the unintended direction; inactive means score below 0.9.
Each compound was assayed against Retinoic acid receptor alpha (Homo sapiens) (UniProt P10276) (assay: NVS_NR_hRAR_Antagonist: NovaScreen (NVS) Nuclear Receptor Binding Assay for human Retinoic Acid Alpha Receptor Antagonism (RAR) (AID 2283358)).
Retinoic acid receptor alpha (Homo sapiens), sequence (P10276 whole entry, looked up): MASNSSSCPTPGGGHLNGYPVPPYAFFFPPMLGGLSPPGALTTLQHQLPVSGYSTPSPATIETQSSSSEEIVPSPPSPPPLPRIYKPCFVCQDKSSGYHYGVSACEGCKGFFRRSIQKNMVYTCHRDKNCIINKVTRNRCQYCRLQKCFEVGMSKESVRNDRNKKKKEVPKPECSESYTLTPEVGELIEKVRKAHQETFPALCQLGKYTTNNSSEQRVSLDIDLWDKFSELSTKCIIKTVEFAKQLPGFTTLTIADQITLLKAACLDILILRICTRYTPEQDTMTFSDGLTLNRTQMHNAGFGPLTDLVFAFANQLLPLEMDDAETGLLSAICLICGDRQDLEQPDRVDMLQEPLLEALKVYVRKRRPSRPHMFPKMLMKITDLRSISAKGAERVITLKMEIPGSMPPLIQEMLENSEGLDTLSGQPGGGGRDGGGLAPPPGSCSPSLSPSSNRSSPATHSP
Procedure, shortened: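 Cell-free TR-FRET binding assay on extracted receptor protein, run in antagonist mode; signal read 2 hours after chemical dosing. Loss of signal was fitted relative to DMSO baseline. Screened at 25 uM in duplicate, actives followed up in concentration series.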
In the case of `NCCO`, the outcome is reported as “inactive”. `CC1=C(/C=C/C(C)=C/C=C/C(C)=C/CO)C(C)(C)CCC1` was tested, and the outcome was “inactive”. With `FC(F)(F)C(F)(F)C(F)(F)C(F)(F)C(F)(F)C(F)(F)CCI` the outcome was “inactive”. `CCc1c(C(=O)NN2CCCCC2)nn(-c2ccc(Cl)cc2Cl)c1-c1ccc(Br)cc1` was tested, and the outcome was “inactive”. `Cc1ccc2ncccc2c1` was tested, and the outcome was “inactive”.

Each compound was assayed against human Peroxisome Proliferator-activated Receptor alpha (PPARa), PPARA (gene 5465) (UniProt Q07869) (assay: NVS_NR_hPPARa: NovaScreen (NVS) Nuclear Receptor Binding Assay for human Peroxisome Proliferator-activated Receptor alpha (PPARa) (AID 2283359);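 further: activity means loss of TR-FRET signal versus DMSO baseline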).
human Peroxisome Proliferator-activated Receptor alpha (PPARa), PPARA (gene 5465), sequence (Q07869 whole entry, looked up): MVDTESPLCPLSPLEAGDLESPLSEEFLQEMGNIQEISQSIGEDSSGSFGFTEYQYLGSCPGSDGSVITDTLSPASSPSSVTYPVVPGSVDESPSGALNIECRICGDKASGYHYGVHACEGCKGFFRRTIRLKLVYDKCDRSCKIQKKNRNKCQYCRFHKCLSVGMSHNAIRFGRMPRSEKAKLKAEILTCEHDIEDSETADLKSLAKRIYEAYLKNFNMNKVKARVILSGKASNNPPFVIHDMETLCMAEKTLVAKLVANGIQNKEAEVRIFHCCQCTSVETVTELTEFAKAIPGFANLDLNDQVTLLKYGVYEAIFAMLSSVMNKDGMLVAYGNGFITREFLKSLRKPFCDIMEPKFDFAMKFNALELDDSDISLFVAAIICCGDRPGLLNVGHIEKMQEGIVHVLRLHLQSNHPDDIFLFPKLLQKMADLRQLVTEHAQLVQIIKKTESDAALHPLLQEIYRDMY
Procedure, shortened: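 Cell-free binding assay with extracted human protein, read by TR-FRET 1 h after chemical dosing. Loss of signal relative to DMSO baseline indicates binding. Primary screen used duplicate single concentration (25 uM); actives followed up in concentration series.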
For `CC1=C(/C=C/C(C)=C/C=C/C(C)=C/CO)C(C)(C)CCC1`, the outcome was “inactive”. For `CCCCOC(=O)CCCCCCCCC(=O)OCCCC`, the outcome was “inactive”. With `Cc1ccc(C(C)C)c(O)c1` the outcome was “inactive”. For `CCCCCCCCCCO`, the outcome was “inactive”. `CCCCCCCC=O` was tested, and the outcome was “inactive”. In the case of `Oc1ccc2ccccc2c1N=Nc1ccccc1`, the outcome is reported as “inactive”. In the case of `O=c1c(O)c(-c2ccc(O)c(O)c2)oc2cc(O)cc(O)c12`, the outcome is reported as “inactive”. For `Oc1ccc2c(c1)OC[C@@H](N1CCC(O)(c3ccc(F)cc3)CC1)[C@H]2O`, the outcome was “inactive”. `CC(CO)OC(C)CO` (stereo not given) (tested in a mixture with another compound) was tested, and the outcome was “inactive”. With `C=CCOC(=O)c1ccccc1C(=O)OCC=C` the outcome was “inactive”. In the case of `CCCCCCCCCCCCCCCCCC(=O)O`, the AC50 is reported as 0.608 µM (active).

Each compound was assayed against PGR (gene 5241) (UniProt P06401) (assay: NVS_NR_hPR: NovaScreen (NVS) Nuclear Receptor Binding Assay for human Progestron Receptor (PR) (AID 2283360);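 further: active means loss of bound radioligand signal versus DMSO baseline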).
PGR (gene 5241), sequence (P06401 whole entry, looked up): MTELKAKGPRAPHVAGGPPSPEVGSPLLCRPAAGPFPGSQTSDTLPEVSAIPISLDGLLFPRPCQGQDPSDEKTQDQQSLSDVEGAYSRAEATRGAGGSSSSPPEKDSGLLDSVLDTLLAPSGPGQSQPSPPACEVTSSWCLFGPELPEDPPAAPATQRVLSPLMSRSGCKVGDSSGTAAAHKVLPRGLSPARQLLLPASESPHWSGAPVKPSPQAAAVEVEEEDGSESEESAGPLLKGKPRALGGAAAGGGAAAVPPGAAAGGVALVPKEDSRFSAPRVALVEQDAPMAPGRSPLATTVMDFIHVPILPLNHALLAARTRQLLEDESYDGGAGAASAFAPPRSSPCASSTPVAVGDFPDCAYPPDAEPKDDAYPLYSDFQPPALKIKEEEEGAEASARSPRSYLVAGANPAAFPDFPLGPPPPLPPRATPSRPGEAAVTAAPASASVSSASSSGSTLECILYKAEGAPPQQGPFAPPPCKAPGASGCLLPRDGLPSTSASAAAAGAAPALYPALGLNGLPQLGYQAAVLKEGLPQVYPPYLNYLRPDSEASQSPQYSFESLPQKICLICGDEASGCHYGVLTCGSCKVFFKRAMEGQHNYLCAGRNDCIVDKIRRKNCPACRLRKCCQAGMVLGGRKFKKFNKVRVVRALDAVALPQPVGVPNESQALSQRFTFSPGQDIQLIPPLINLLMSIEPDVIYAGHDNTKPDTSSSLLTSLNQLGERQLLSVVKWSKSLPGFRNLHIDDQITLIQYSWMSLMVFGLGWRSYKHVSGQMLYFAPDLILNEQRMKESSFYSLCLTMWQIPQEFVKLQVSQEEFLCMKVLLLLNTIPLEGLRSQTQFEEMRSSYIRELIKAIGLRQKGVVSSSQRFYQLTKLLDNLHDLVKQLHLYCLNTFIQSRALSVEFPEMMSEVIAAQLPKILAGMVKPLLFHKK
Procedure, shortened: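 Cell-free radioligand binding using receptor protein extracted from T47D cells, read by scintillation counting 18 hours after dosing. Loss of signal relative to DMSO baseline indicates displacement; primary screen single concentration 25 uM in duplicate, actives followed in concentration series.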
In the case of `c1cc(-c2ccncc2)ccn1`, the outcome is reported as “inactive”. With `COc1cc(S(=O)(=O)O)c(C)cc1N=Nc1c(O)ccc2cc(S(=O)(=O)O)ccc12` the AC50 was 14.2 µM (active). `COC(=O)c1ccc(O)cc1` was tested, and the outcome was “inactive”. In the case of `CNCc1cc(F)ccc1Oc1ccc(Cl)c(Cl)c1`, the outcome is reported as “inactive”. In the case of `Nc1ccccc1N`, the outcome is reported as “inactive”. In the case of `CCCCCCC(=O)OCC`, the outcome is reported as “inactive”. In the case of `Nc1ccc(S(=O)(=O)c2ccc(N)cc2)cc1`, the outcome is reported as “inactive”. For `CCCCC(CC)COC(=O)CC(C(=O)OCC(CC)CCCC)S(=O)(=O)O` (stereo not given), the AC50 was 18.7 µM (active). In the case of `CCCCCCCC=O`, the outcome is reported as “inactive”. In the case of `CCOC(=O)C(C)(C)Oc1ccc(Cl)cc1`, the outcome is reported as “inactive”. In the case of `Oc1ccc2c(c1)OC[C@@H](N1CCC(O)(c3ccc(F)cc3)CC1)[C@H]2O`, the outcome is reported as “inactive”. With `CC1(C)CC(N=C=O)CC(C)(CN=C=O)C1` (stereo not given) the AC50 was 11.7 µM (active).

Each compound was assayed against human Thyroid Receptor Alpha (TRa), THRA (gene 7067) (UniProt P10827) (assay: NVS_NR_hTRa_Antagonist: NovaScreen (NVS) Nuclear Receptor Binding Assay for human Thyroid Receptor Alpha Antagonism (TRa) (AID 2283362);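 further: activity is loss of signal relative to DMSO baseline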).
human Thyroid Receptor Alpha (TRa), THRA (gene 7067), sequence (P10827 whole entry, looked up): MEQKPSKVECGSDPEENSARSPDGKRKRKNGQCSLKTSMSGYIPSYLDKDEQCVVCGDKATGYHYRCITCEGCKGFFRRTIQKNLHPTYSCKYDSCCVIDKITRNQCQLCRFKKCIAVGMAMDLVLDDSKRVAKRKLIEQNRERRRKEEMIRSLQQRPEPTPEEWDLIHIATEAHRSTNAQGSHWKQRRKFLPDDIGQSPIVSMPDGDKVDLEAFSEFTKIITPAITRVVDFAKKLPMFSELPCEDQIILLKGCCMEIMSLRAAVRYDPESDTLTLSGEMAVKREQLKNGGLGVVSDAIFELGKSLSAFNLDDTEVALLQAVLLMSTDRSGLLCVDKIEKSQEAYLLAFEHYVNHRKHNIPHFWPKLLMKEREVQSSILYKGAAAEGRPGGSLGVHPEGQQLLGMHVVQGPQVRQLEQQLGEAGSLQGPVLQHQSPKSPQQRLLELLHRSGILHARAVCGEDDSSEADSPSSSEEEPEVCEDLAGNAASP
Procedure, shortened: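 Chemicals were first screened in duplicate at 25 uM, then actives were retested in concentration series. Binding to the extracted receptor was measured 1 h after dosing by AlphaLISA chemiluminescence, with decreased signal versus DMSO scored as activity.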
With `Cc1c(C(=O)O)c(O)cc2c1C(=O)c1c(O)c([C@@H]3O[C@H](CO)[C@@H](O)[C@H](O)[C@H]3O)c(O)c(O)c1C2=O` the AC50 was 17.3 µM (active). For `CCCCOC(=O)CCCCCCCCC(=O)OCCCC`, the outcome was “inactive”. `Oc1ccc2ccccc2c1N=Nc1ccccc1` was tested, and the outcome was “inactive”. `CCOC(=O)C(C)(C)Oc1ccc(Cl)cc1` was tested, and the outcome was “inactive”. For `Nc1ccc2c(c1)C(=O)c1ccccc1C2=O`, the outcome was “inactive”. For `Cc1ccc2ncccc2c1`, the outcome was “inactive”. `CC1(C)CC(N=C=O)CC(C)(CN=C=O)C1` (stereo not given) was tested, and the outcome was “inactive”.

From PubChem BioAssay (EPA / NIEHS)
